{"source": "ChEMBL document CHEMBL4513160", "about": "“CO-ADD screening of MMV (CH) - Small Polar Library”", "note": "Fewer than 10 of roughly 18,000 compounds showed an effect of 50% or more. Only a sample is shown."}
{"test_system": "Pseudomonas aeruginosa", "assay": "Antibacterial activity against Pseudomonas aeruginosa PAO397 [PAO1 d(mexAB-oprM) d(mexCD-oprJ) d(mexEF-oprN) d(mexJKL) d(mexXY) d(opmH)] (CO-ADD:GN_211); MIC in CAMBH media using NBS plates, by OD(600)", "assay_type": "functional", "conditions": "Concentration 300 ug.mL-1, ASSAY_TEST Inhibition of Bacterial Growth, detection method Absorption (OD600), MEDIA CAMHB, plate type 384well, CORNING #3640, time 18 hr", "units": {"Inhibition": "%"}}
{"smiles": "O=C(NC(C1CCNCC1)[C@H]1C[C@H](O)C1)C1(CO)CC1", "note": "(some centres undefined)", "Inhibition": 10.73}
{"smiles": "CC(O)CCS(C)(=O)=O", "note": "(centres undefined)", "Inhibition": 4.88}
{"smiles": "CC1(C)Cc2cccc(OCCN)c2O1", "Inhibition": -35.66}
{"smiles": "OC(CNc1ncc(Cl)cc1F)CN1CCOCC1", "note": "(centres undefined)", "Inhibition": 11.06}
{"smiles": "CN(C(=O)COCC1CC1)c1nc2ccccc2n1C", "Inhibition": 4.52}
{"smiles": "CC(C)(C)SCC(=O)Nc1ccc(CS(N)(=O)=O)cc1", "Inhibition": -2.55}
{"smiles": "CCn1cnnc1CNC(=O)c1cccc(N(C)C)c1", "Inhibition": -1.56}
{"smiles": "CCn1ccc(C(=O)NCc2ccco2)n1", "Inhibition": 2.87}
{"smiles": "COCCNS(=O)(=O)C1CCCCC1", "Inhibition": -6.37}
{"smiles": "CCC(C(=O)Nc1ccccc1)N1CCS(=O)(=O)CC1", "note": "(centres undefined)", "Inhibition": 18.51}
{"smiles": "CC1CCN(C(=O)NCCS(=O)(=O)C(C)(C)C)C1", "note": "(centres undefined)", "Inhibition": 10.36}
{"smiles": "OCCCNc1cccc(Cl)c1-n1cccn1", "Inhibition": -33.42}
{"smiles": "CC(=O)NC(CC(=O)N1CCCC1)c1ccc(Cl)cc1", "note": "(centres undefined)", "Inhibition": -24.39}
{"smiles": "CC(C)c1cccc(S(=O)(=O)N2CCCC2CN)c1", "note": "(centres undefined)", "Inhibition": -46.42}
{"smiles": "CN(c1ccccc1C(N)=O)S(=O)(=O)c1cccs1", "Inhibition": -71.82}
{"smiles": "CC(C)CC(=O)NCc1ccnc(N2CCCC2)c1", "Inhibition": -20.17}
{"smiles": "Cn1nc(C(=O)NCc2cc(Cl)ccn2)ccc1=O", "Inhibition": -9.69}
{"smiles": "Cc1ccc(CC(=O)N2CCC[C@H]2CO)cc1O", "Inhibition": 9.81}
{"smiles": "CCc1ccccc1CN", "Inhibition": 3.32}
{"smiles": "CN(C)CCOC1CCNCC1", "Inhibition": 12.65}
{"smiles": "COc1ccc(CC(C)=O)cn1", "Inhibition": 4.82}
{"smiles": "NC1CC(=O)c2ccccc21", "note": "(centres undefined)", "Inhibition": 4.06}
{"smiles": "COCCNC(=O)CN1CCC2(CC1)OCCO2", "Inhibition": 24.44}
{"smiles": "CC(CO)Sc1ccc(S(=O)(=O)C(F)F)cc1", "note": "(centres undefined)", "Inhibition": 16.44}
{"smiles": "CN(C)c1ncccc1CNC(=O)COCC1CC1", "Inhibition": -2.02}
{"smiles": "c1ccc2[nH]c(NCC3CCCO3)nc2c1", "note": "(centres undefined)", "Inhibition": -27.33}
{"smiles": "Fc1ccccc1CN1CCn2ccnc2C1", "Inhibition": -12.72}
{"smiles": "c1ccc(C2=NCCN2)nc1", "Inhibition": 8.57}
{"smiles": "CN(C)C1CCCN(C(=O)c2n[nH]c(N)c2Cl)CC1", "note": "(centres undefined)", "Inhibition": -17.73}
{"smiles": "COCCCn1c(SC2CCCCNC2=O)n[nH]c1=O", "note": "(centres undefined)", "Inhibition": -25.74}
{"smiles": "CN1Cc2cccn2CC1CNC(=O)NC1CCCC1", "note": "(centres undefined)", "Inhibition": -13.25}
{"smiles": "Cc1ccccc1CN1CCCN(CCC(N)=O)CC1", "Inhibition": -4.93}
{"smiles": "NC1CC(c2cc(NCC[C@H]3CCCN3)ncn2)C1", "note": "(some centres undefined)", "Inhibition": 15.98}
{"smiles": "COc1nc(C)ccc1C#N", "Inhibition": 11.86}
{"smiles": "c1cn(-c2cc(N3CCSCC3)ncn2)cn1", "Inhibition": 8.05}
{"smiles": "COCCn1ccnc1CN1CCN(C)C(CO)C1", "note": "(centres undefined)", "Inhibition": -3.82}
{"smiles": "Cn1c(N)nc2cc(F)ccc21", "Inhibition": -7.38}
{"smiles": "CC(C)c1ccn(CC(=O)NC2CC2)n1", "Inhibition": 1.75}
{"smiles": "O=C(CNC(=O)N1CCC=C(Br)C1)N1CCCCC1", "Inhibition": -37.56}
{"smiles": "NC1CCN(S(=O)(=O)C2CC2)CC1", "Inhibition": 17.98}
{"smiles": "O=C(c1ccc(Br)cn1)N1CCN(CCO)CC1", "Inhibition": 18.45}
{"smiles": "COC(=O)CNC(=O)CSc1nc(C)cc(C)c1C#N", "Inhibition": -8.27}
{"smiles": "O=C(c1ccsc1)N1CCCN(c2cccnn2)CC1", "Inhibition": 0.34}
{"smiles": "Cc1cc(NC(=O)CCn2ccnc2)no1", "Inhibition": 1.69}
{"smiles": "CC(CN)N(C)C(=O)c1ccccc1Br", "note": "(centres undefined)", "Inhibition": 12.75}
{"smiles": "CS(=O)(=O)N1CCCC(C(=O)Nc2cccnc2O)C1", "note": "(centres undefined)", "Inhibition": 14.72}
{"smiles": "Nc1ncccc1CN1CCc2ccccc2CC1", "Inhibition": 7.61}
{"smiles": "COc1ccc(CNc2ccncc2F)cc1C#N", "Inhibition": -8.23}
{"smiles": "CN1CC[C@H]2CN(C(=O)CCCc3cn[nH]c3)C[C@H]21", "Inhibition": -2.24}
{"smiles": "c1cnc2cc(-c3nc(C4CCOC4)no3)nn2c1", "note": "(centres undefined)", "Inhibition": 18.33}
{"smiles": "Cc1cccc(CNCCS(=O)(=O)N2CCOCC2)c1", "Inhibition": -1.09}
{"smiles": "Cc1c(NC(=O)c2cnccn2)cccc1C(N)=O", "Inhibition": 2.03}
{"smiles": "COc1ccc(C)c(NC(=O)N(C)CCN(C)C)c1", "Inhibition": -15.47}
{"smiles": "Cc1ccnc(NCCS(=O)(=O)NCC2CCC2)c1", "Inhibition": -18.59}
{"smiles": "NS(=O)(=O)CC1CCCN1CCSc1ccccc1", "note": "(centres undefined)", "Inhibition": -5.99}
{"smiles": "CNC(=O)c1nc(-c2ccc(C(F)(F)F)cc2)no1", "Inhibition": 32.14}
{"smiles": "COc1ccc(Cl)cc1NC(=O)N[C@@H]1CNCC[C@H]1O", "Inhibition": -35.77}
{"smiles": "NC(=O)NCC1CCN(Cc2ccccc2)C1", "note": "(centres undefined)", "Inhibition": -16}
{"smiles": "O=C(c1cccc(-n2cccn2)n1)N1CCCC1", "Inhibition": 17.03}
{"smiles": "NC(=O)CN1CCC(NC(=O)c2cc(Br)c[nH]2)CC1", "Inhibition": 14.11}
{"smiles": "CS(=O)(=O)NC(c1ccc(F)cc1)c1cccnc1", "note": "(centres undefined)", "Inhibition": -27.51}
{"smiles": "COc1ccc(Br)c(S(=O)(=O)N(C)C)c1", "Inhibition": -20.8}
{"smiles": "CN1CCCC(CCN)C1", "note": "(centres undefined)", "Inhibition": 8.27}
{"smiles": "COc1ccc(C(=O)N2C[C@@H](CO)[C@H](N(C)C)C2)cn1", "Inhibition": -8.8}
{"smiles": "O=C1CN(Cc2ncc[nH]2)CCN1C1CCCC1", "Inhibition": 2.49}
{"smiles": "Cc1sc(S(N)(=O)=O)cc1N", "Inhibition": 7.68}
{"smiles": "N#CCSCC(=O)NCc1ccccc1F", "Inhibition": -29.21}
{"smiles": "COc1cc(F)c(S(=O)(=O)N(C)CC(N)=O)cc1OC", "Inhibition": 33.48}
{"smiles": "CC(C#N)CNC(=O)c1c(O)cc(F)cc1F", "note": "(centres undefined)", "Inhibition": 13.91}
